The panel holds about 83,000 compounds, 20% with a hit somewhere; the sample as a whole holds those more often.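 48-hour exposure, single concentration, 96-well plates; percent growth endpoint where 0 means no net growth. Active: below 10.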 Unmarked numbers belong to inactive results. Activity calls are given as the source filed them.

One assay has as its system A498 renal. The assay is described as follows: NCI-60 one-dose screen, 48 h (100 = growth as untreated, 0 = no growth, -100 = all killed). The note with it: 10 µM.
`COc1ccc(-c2nc(S(=O)(=O)c3ccc(C)cc3)c(S(=O)(=O)CC(=O)N(C)Cc3ccccc3)o2)cc1`: the growth was 132%. In the case of `COC[C@@H](CC(C)C)N=C1NC(=O)/C(=C/c2ccc3ncsc3c2)N1`, the growth was -7.78% (active).

With `CC(C)Sc1nc(NC2CC2)c(C#N)c(-c2ccccc2)n1`, the growth is 99.3%.

`CCOC(=O)N/C(=C1/OCCN1C)[P+](c1ccccc1)(c1ccccc1)c1ccccc1`: the growth is 115%. For `CS(=O)(=O)Nc1ccc(-c2ccc3c(c2)ncn3-c2ccc(NC(=O)Nc3ccc(Cl)c(C(F)(F)F)c3)cc2)cc1`, the growth was -85.9% (active).

Regarding `CN1CCc2c(sc3ncnc(N/N=C/c4cn(-c5ccccc5)nc4-c4ccc(Cl)cc4)c23)C1`, the growth is 94.1%. Still for that read-out and setting: then `CC1(c2ccccc2)NC(=O)N(CC(=O)Nc2ccc(C(=O)/C=C/c3ccc(Br)cc3)cc2)C1=O` (configuration not stated), with 71.1%.

`O=C(CN1CCN(c2ncnc3c2cnn3-c2ccccc2)CC1)Nc1nncs1`: the growth is 49%. Take `COc1ccc(C=CC(=O)c2ccc(-n3c(C)nc4c(cnn4-c4ccccc4)c3=O)cc2)cc1`: the growth was 104%. On to `O=C(c1ccc(-n2c(=O)[nH]c3ccccc3c2=O)cc1)N1CCOCC1`, for which the growth was 116%.

A further assay relates to CCRF-CEM leukemia. Described as above. The note with it: 10 µM.
On to `COc1cc2c3c(n(CCCNC(C)C)c(=O)c2cc1OC)-c1nc2c(cc1C3=O)OCO2`, for which the growth is 5.05% (active). Same read-out and setting: the figure for `COc1ccc2cc([C@H](C)C(=O)NCc3ccccc3)ccc2c1` is 31%; for `O=C(Cn1nc(-c2ccccc2)ccc1=O)NNC(=S)NC1CCCCC1` it is 103%; for `CN1CCCN(Cc2ccc(C(=O)Nc3cccc(Nc4ccc5cc(O)ccc5n4)c3)cc2C(F)(F)F)CC1` it is -9.62% (active). Still for that read-out and setting: the figure for `O=C1Nc2cc(Cl)ccc2/C1=C/c1cccc(OCc2ccccc2)c1` is 0.155% (active).

Turning to `O=C(c1ccc([N+](=O)[O-])c([N+](=O)[O-])c1O)n1[nH]c(=O)c2ccccc2c1=O`, the growth is 30.5%.

As to `O=C1Nc2ccc(F)cc2/C1=C/c1cccc(OCc2ccccc2)c1`, the growth is -4.49% (active). For the compound `COc1ccc(-c2nc(S(=O)(=O)c3ccccc3)c(S(C)(=O)=O)o2)cc1`, the growth is -46.7% (active).

With `C=CC(=O)Nc1nc(-c2cccc(NS(=O)(=O)c3cccc4c(N(C)C)cccc34)c2)cs1`, the growth was -32% (active). Take `Cc1cc(=O)oc2cc(OCCCCOc3ccc(/C=C/C(=O)Nc4cccc(Cl)c4)cc3)ccc12`: the growth is 83.4%. As for `COc1ccccc1C(=O)NNC(=O)CSc1nc2c(c(=O)[nH]1)CCCC2`, the growth is 96.8%. On to `NC1=NC(c2ccccc2Cl)N=C(Nc2nn[nH]n2)N1` (configuration not stated), for which the growth is 151%. As for `COc1ccc2nc(Cl)c(-c3cc(-c4ccccc4)nc(=O)[nH]3)cc2c1`, the growth was 16.4%.

For the compound `O=c1[nH]n(C(=S)N/N=C/c2ccc(F)cc2)c(=O)c2ccccc12`, the growth was 12.8%. As for `O=C(CS(=O)(=O)c1oc(-c2ccc(Cl)cc2)nc1S(=O)(=O)c1ccccc1)N1CCCC1`, the growth is -45% (active). As to `O=C1Nc2cc(Cl)ccc2/C1=C/c1cccc(OCc2ccc(Br)cc2F)c1`, the growth was -15.9% (active). Still for that read-out and setting: the figure for `Cc1nc2c(cnn2-c2ccccc2)c(=O)n1-c1ccc(NC(=O)c2ccc(F)cc2)cc1` is 34.8%; for `S=c1nc(-c2ccccc2)cc(-c2cc3ccccc3nc2Cl)[nH]1` it is 43.5%; for `Cc1ccc(C(=O)Nc2ccc(-n3c(C)nc4c(cnn4-c4ccccc4)c3=O)cc2)cc1` it is 46.3%. In the case of `Cc1cc(C)nc(NS(=O)(=O)c2ccc(N/C(N)=N/c3nccc(-c4cccs4)n3)cc2)n1`, the growth is 95%. Regarding `COc1ccc(CN2[C@H](C(=O)NCc3ccc(C(=O)NO)cc3)Cc3c([nH]c4ccccc34)[C@H]2C2CC2)cc1`, the growth is 28.8%. As to `O=C1Nc2ccc(Cl)cc2/C1=C/c1cccc(OCc2ccccc2)c1`, the growth is -21.5% (active).

Turning to `O=C(Cn1cc(CSc2nnc3oc4ccccc4n23)nn1)Nc1ccc(Br)cc1`, the growth is 97.9%. As to `CCN1CCN(c2ccc(NC(=O)Nc3ccc(-c4cc(C(=O)NC)c5ncccc5n4)cc3)cc2C(F)(F)F)CC1`, the growth is -52.5% (active). On the same count and under the same terms, the figure for `COc1ccc(-c2nc(S(=O)(=O)c3ccc(C)cc3)c(S(=O)(=O)CC(=O)N(C)Cc3ccccc3)o2)cc1` is -35.9% (active); for `CC(C)Sc1nc(NC2CC2)c(C#N)c(-c2ccccc2)n1` it is 96.3%. Same read-out and setting: the figure for `CCOC(=O)N/C(=C1/OCCN1C)[P+](c1ccccc1)(c1ccccc1)c1ccccc1` is 67.5%; for `CS(=O)(=O)Nc1ccc(-c2ccc3c(c2)ncn3-c2ccc(NC(=O)Nc3ccc(Cl)c(C(F)(F)F)c3)cc2)cc1` it is -31.7% (active); for `CN1CCc2c(sc3ncnc(N/N=C/c4cn(-c5ccccc5)nc4-c4ccc(Cl)cc4)c23)C1` it is 11.4%. In the case of `CC1(c2ccccc2)NC(=O)N(CC(=O)Nc2ccc(C(=O)/C=C/c3ccc(Br)cc3)cc2)C1=O` (configuration not stated), the growth is 32%. For `COc1ccc(C=CC(=O)c2ccc(-n3c(C)nc4c(cnn4-c4ccccc4)c3=O)cc2)cc1`, the growth is 46.4%.

With `O=C(c1ccc(-n2c(=O)[nH]c3ccccc3c2=O)cc1)N1CCOCC1`, the growth is 108%.

The values are drawn from PubChem BioAssay (NCI).
